High-throughput results: PubChem, several laboratories
This is a sample that favours compounds with a hit; in the whole collection about 28% have one here.
CYP2C19 activ – human CYP2C19 activators, primary screen, biochemical, luminescence | 96,000 tested, under 10 active | activation factor at 5 µM | AID 1025, 2008 | Cytochrome P450 2C19 (Homo sapiens), P33261 | recombinant CYP2C19, luciferin-H EGE luminescence; active compounds read high; 0 = fully inhibited enzyme, 1 = untreated enzyme;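 active = activation factor of at least 2 at 5 µM in the primary screen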;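 also: 0 = wells with 2.5 mM tranylcypromine and 1 = vehicle-only wells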
D1 allo mod – D1 CRE-luciferase signal change, two-sided – cell-based, HEK293 D1, dopamine EC30, D1 allosteric modulator project, primary screen; D(1A) dopamine receptor (Homo sapiens), P21728; dopamine EC30 potentiation; actives deviate in either direction; B-score at 10 µM; 5.9% of 58,000 active;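 active = luminescence count or its row- and column-corrected plate score outside the 99.7% band of the plate's sample wells, on either side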
hDAT+cocaine – changed hDAT dopamine uptake under cocaine IC80, either direction, primary screen, cocaine antagonist project, cell-based, LLC-PK1 hDAT, [14C]-dopamine uptake, MLSMR; B-score at 10 µM; 1.3% of 110,000 active; Sodium-dependent dopamine transporter (Homo sapiens), Q01959; LLC-PK1 hDAT cells, [14C]-dopamine uptake with cocaine IC80; actives deviate in either direction;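 active = Z score or B-score, a plate-position-corrected score, falls beyond the plate's 99.7% confidence bounds, in either direction; inactive = both scores lie inside the 99.7% bounds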;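 also: scored against the spread of the other compound wells on the same plate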
CYP2C9 activ – human CYP2C9 activators, primary screen, biochemical, luminescence | Cytochrome P450 2C9 (Homo sapiens), P11712 | AID 1024, 2008 | activation factor at 5 µM | recombinant CYP2C9, luciferin-H conversion; active compounds read high; factor 1 = untreated enzyme, 0 = blocked | 1.4% of 96,000 active;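 active = activation factor of 2 or more for CYP2C9 at a 5 µM dose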;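 also: 0 = sulfaphenazole-blocked wells and 1 = vehicle-only wells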
Target sequence (P11712 whole entry, looked up): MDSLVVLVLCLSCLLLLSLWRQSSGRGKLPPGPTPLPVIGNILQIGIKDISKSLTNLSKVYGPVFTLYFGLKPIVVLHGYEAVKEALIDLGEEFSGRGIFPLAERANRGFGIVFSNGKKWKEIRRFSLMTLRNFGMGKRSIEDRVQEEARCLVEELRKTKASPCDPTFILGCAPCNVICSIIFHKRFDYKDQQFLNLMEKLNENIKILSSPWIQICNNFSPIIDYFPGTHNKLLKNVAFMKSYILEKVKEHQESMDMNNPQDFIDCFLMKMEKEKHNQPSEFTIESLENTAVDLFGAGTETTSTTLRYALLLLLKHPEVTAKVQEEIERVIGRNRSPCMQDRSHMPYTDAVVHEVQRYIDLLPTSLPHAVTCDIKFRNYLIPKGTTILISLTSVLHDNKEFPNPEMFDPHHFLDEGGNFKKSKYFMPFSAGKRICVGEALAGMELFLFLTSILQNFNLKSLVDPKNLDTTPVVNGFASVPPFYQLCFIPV
CYP2C19 inhib – blockers of cytochrome P450 2C19 activity – biochemical, luminescence, ADME assay, primary screen; P33261; CYP2C19 Supersomes, luciferin-H EGE luminescence, 30 min; inhibition, % at 5 µM; 21% of 96,000 active; AID 778, 2007;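 active = CYP2C19 inhibition above a set limit at 5 µM in the primary screen, cut at about 50% in these data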;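 also: plate controls were negative control wells for no effect and 2.5 mM tranylcypromine positive control for full effect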
CYP2C9 inh – blockers of cytochrome P450 2C9 activity – biochemical, luminescence, ADME assay, primary screen; CYP2C9 Supersomes, luciferin-H conversion; P11712; inhibition, % at 5 µM; 20% of 96,000 active;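 active = blocking of liver enzyme CYP2C9 beyond about 50% at 5 µM, limit read from the data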
* marks the source's active call; other numbers are inactive results; . = no result given.

SMILES	CYP2C19 activ	D1 allo mod	hDAT+cocaine	CYP2C9 activ	CYP2C19 inhib	CYP2C9 inh
O=C1c2oc3ccc(F)cc3c(=O)c2C(c2ccc(F)cc2)N1CCCN1CCOCC1 (stereo not given)	.	-0.36	-1	.	.	.
Cc1ccnc(NC2c3ccccc3C(=O)N2Cc2ccccc2Cl)c1 (stereo not given)	0.9	-0.011	-0.81	0.8	5	23
Cc1ccc(S(=O)(=O)c2ccc(Oc3cccc(C)c3)cc2)cc1	0.7	.	0.96	0.5	31	53*
CC1(C)Cc2c(sc3nc(SCC(=O)NCc4ccco4)n(-c4ccccc4)c(=O)c23)CS1	0.7	.	2.8*	0.5	26	54*
O=C(NC1CCCC1)C1CCCN1S(=O)(=O)c1cccc2cccnc12 (stereo not given)	0.4	0.21	-1	1	59*	4
c1ccc(COc2ccc(OCCOCCn3cncn3)cc2)cc1	0.7	-2	1.1	0.7	31	30
CCCS(=O)(=O)N1CCCC(c2nc(-c3cccc(OC)c3)no2)C1 (stereo not given)	0.2	0.26	0.96	0.2	80*	77*
Cc1ccc(S(=O)(=O)N2CCN(C(=O)CSc3nc4ccccc4o3)C2)cc1	0.1	.	0.085	0.6	88*	44
O=C1CC(c2ccc(S(=O)(=O)NCc3ccncc3)cc2)CN1 (stereo not given)	0.1	.	0.015	0.5	85*	54*
CCOC(=O)N1CCN(C(=O)c2noc(C(C)C)c2[N+](=O)[O-])CC1	.	.	-0.19	.	.	.
Cc1cccc(-n2nc3c(c2NC(=O)c2ccc(Br)o2)CSC3)c1	1	0.85	0.63	0.2	-4	84*
CCN1CCN(c2cc(C)c3cc(NC(=O)Cc4ccc(OC)c(OC)c4)ccc3n2)CC1	0.9	0.2	3.1*	0.8	13	20
COc1cc(OC)c(OC)cc1CNc1cc(C)ccc1OC	0.5	-0.2	-0.73	0.7	48	26
Cc1ccc(S(=O)(=O)Oc2ccc(C3C4=C(CCCC4=O)OC4=C3C(=O)CCC4)cc2)cc1	1	.	-0.24	1	1	-2
CC(=O)c1cccc(NC(=O)c2ccc(N(Cc3ccccc3C)S(C)(=O)=O)cc2)c1	.	.	-0.047	.	.	.
O=c1c2ccc(-c3nnc4n3-c3ccccc3SC4)cc2nc2n1CCCCC2	.	-1.6	.	.	.	.
CCOC(=O)COc1cc2c3c(c(=O)oc2cc1C)CCCC3	0.8	1.1	-0.45	0.4	25	60*
COC(=O)c1ccccc1NC(=O)c1ccccc1N(C)S(C)(=O)=O	0.5	-0.0093	-0.63	0.6	50*	39
CN(c1ccccc1C(=O)Nc1ccc(S(=O)(=O)N2CCCC2)cc1)S(C)(=O)=O	0.9	.	-0.29	0.4	8	64*
COc1cccc(NC(=O)c2ccccc2NS(C)(=O)=O)c1	0.9	.	0.48	0.3	9	65*
COc1ccc(S(=O)(=O)Nc2ccccc2C(=O)NC(C)(C)C)cc1OC	0.3	.	0.63	0.8	73*	20
O=C(N1CCOCC1)N1CCC(n2nnc3cc(F)ccc32)CC1	1	.	-0.88	0.6	4	36
COc1ccc(NC(=O)c2cc3nc(-c4ccccc4)cc(-c4ccccc4)n3n2)c(OC)c1	0.6	.	-1.4	0.2	36	77*
CN(CCOc1ccccc1)S(=O)(=O)c1ccc2oc3ccccc3c2c1	0.5	.	-0.79	1.6	52*	-62
CCCOC(=S)Nc1ccccc1	0.4	.	-1.1	0.8	62*	20
SMILES	CYP2C19 activ	D1 allo mod	hDAT+cocaine	CYP2C9 activ	CYP2C19 inhib	CYP2C9 inh
Cc1ccnc2c(N3C(=O)C4C5C=CC(C5)C4C3=O)cccc12 (stereo not given)	1.2	1.8	-0.9	1.2	-16	-23
O=C1C=C(Nc2ccc(Cl)cc2)CC(c2ccc(Cl)cc2)C1 (stereo not given)	.	.	-0.87	.	.	.
C=CCn1c(O)c(C(CC)=NCCN2CCOCC2)c(=O)[nH]c1=O	1	-0.0085	0.0062	0.9	1	8
Cc1ccc(NC(=O)CN(C)S(=O)(=O)c2cccc3nsnc23)cc1Cl	0.6	0.27	0.0065	0.2	40	84*
COC(=O)c1ccccc1NC(=O)c1sc(N)nc1C	0.8	.	1.5	0.8	18	18
C=CCN1CCN(C(c2cc(OC)ccc2OC)c2nnnn2CC2CCCO2)CC1 (stereo not given)	1	-0.32	-0.52	1	-4	-1
COc1cc(C(O)P(=O)(OC2CCCCC2)c2ccc(N(C)C)cc2)cc(OC)c1OC (stereo not given)	0.2	-0.73	-1.7	0.7	84*	27
COc1ccc(/C=C/c2c([N+](=O)[O-])c(=O)n(C)c(=O)n2C)cc1O	0.9	.	0.41	0.5	10	53*
O=C(O)c1cccc(S(=O)(=O)N2CCCC2)c1	0.9	-0.15	0.53	0.8	6	21
c1csc(CNc2nc3ccccc3n2CCN2CCOCC2)c1	0.6	0.46	1.2	0.5	43	51*
Cc1ccc2nc(-c3ccc(NS(C)(=O)=O)cc3)cc(-c3ccccc3)c2c1	0.9	.	0.85	0.5	10	53*
CCN(CC)S(=O)(=O)c1ccc(O)c(C(=O)OCC(=O)N(C)Cc2ccccc2)c1	0.7	-0.61	0.72	0.2	31	75*
O=C(CSc1nnc(-c2ccncc2)n1Cc1ccco1)Nc1nc(-c2ccccc2)cs1	0.9	.	-0.074	0.6	13	38
COc1ccc(-n2nc(C(=O)Nc3ccc4c(c3)OCO4)c3ccccc3c2=O)cc1	0.9	0.14	.	0.2	14	79*
CCC(=O)N/C(=N/c1nc(C)cc(C)n1)Nc1cccc(OC)c1	0.9	1	0.59	0.8	14	17
COc1ccc(-c2noc(CCC(=O)NC3CCCCC3)n2)cc1OC	0.1	-0.49	-0.41	0.2	87*	79*
O=C(Nc1ccc(N2C(=O)C3C4C=CC(C4)C3C2=O)cc1)Nc1cccnc1 (stereo not given)	0.9	-0.58	-1.3	0.4	5	60*
O=C(CN(Cc1ccccc1)S(=O)(=O)c1ccccc1)NC1CC1	.	.	0.49	.	.	.
COc1ccc(NC(=O)/C=C/c2cc(Br)ccc2OC)cc1	0.8	.	0.12	1.7	20	-72
COc1cccc(OC)c1C(=O)Nc1ccc2c(c1)OCCO2	0.9	0.17	0.31	1	12	-2
Cc1ccc2[nH]c(=O)c(C(c3nnnn3CC3CCCO3)N3CCc4ccccc4C3)cc2c1 (stereo not given)	0.9	0.3	0.62	0.9	12	5
CC[C@@H]1CC=C[C@H]2[C@H]1C(=O)N(Cc1ccccc1)[C@H]2c1ccc(OC)c(Cl)c1	.	.	-0.42	.	.	.
Cc1noc(C(=O)NCc2ccc(F)cc2)c1Cl	0.9	.	1	1.1	11	-14
COc1cccc(-n2c(=O)[nH]cc(C(=O)Nc3ccc(NC(C)=O)cc3)c2=O)c1	1	-0.05	1.1	0.9	3	5
O=C1c2cccc3c(Nc4ccccc4Cl)c([N+](=O)[O-])cc(c23)C(=O)N1CCO	0.9	.	-0.61	0.8	14	23
